This is a sample that favours compounds with a hit; in the whole collection about 1.9% have one here.
Hsp70 act – switches on Hsp70 transcription; 200,000 compounds, 0.04% hits; HeLa Hsp70 promoter luciferase reporter, luminescence; scaled: vehicle 0, proteasome-inhibitor control 100%; AID 1203; activation, % at 10 µM;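 active = activation above the mean across all tested compounds plus 3 SD, cutoff set per campaign, cut at about 5.5% in these data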
TNF necrop inh – blocks TNF-alpha induced death of Jurkat FADD-/- cells | Jurkat FADD-/- TNF necroptosis rescue, ATP luminescence, 24 h; 0 = TNF only, 100 = no-TNF cells | activation (protection from cell death), % at 10 µM | AID 463075 | 220,000 compounds, 0.068% hits;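 active = activation, meaning protection from cell death, of at least 50% relative to plate controls; inactive = activation below 50%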;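 also: necroptosis triggered by 40 ng/mL TNF-alpha added together with compound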
HSF1 activator – increases HSF-1 driven luciferase reporter signal. NIH3T3-HGL HSF-1 luciferase reporter, MG132, 8 h; 100% = twice DMSO control signal. activation, % at 9 µM. 300,000 compounds, 1.7% hits. AID 504408;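 active = mean replicate activation of at least 50% with a set share of replicates each reaching 50%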
zVAD death inh – L929 zVAD cell death inhibition; 220,000 compounds, 0.38% hits; L929 zVAD necroptosis rescue, ATP luminescence, 24 h; with zVAD 60 µM; viability rescue, % at 10 µM;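 active = activation, scaled between plate controls, above about 75%, limit read from the data; inactive = activation under that limit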
A number is an active result; . = inactive; / = no result given.

SMILES | Hsp70 act | TNF necrop inh | HSF1 activator | zVAD death inh
S=C(NCCc1ccc(Cl)cc1)NC1CCCCC1 | / | / | 57.8 | /
O=C(Nc1ccccc1Oc1ccccc1)c1cc([N+](=O)[O-])ccc1Cl | . | . | . | .
CCOc1cc(/C=C2\CCCc3c2nc2ccccc2c3C(=O)O)ccc1OC | / | / | 56 | /
C=CCSc1nc2ccccc2n1C(=O)/C=C/c1cc(OC)c(OC)c(OC)c1 | 9.7 | . | . | .
CC1(C)CNC(=O)c2sc(NC(=O)c3ccccc3)nc2C1 | . | . | . | .
COc1cc(CNC2CCCC2)cc(OC)c1 | . | . | 59.3 | .
CN(C)CCCCNCCCNC(=O)/C=N\O | . | . | 62.0 | .
CCC(=O)Nc1c(C#N)c2nc3ccccc3nc2n1C1CCCCC1 | . | . | . | .
CN(C)CC(=O)c1c(N)n(Cc2ccccc2)c(=O)n(C)c1=O | . | . | . | .
CCOC(=O)c1sc2nc(-c3cccnc3)ccc2c1N | . | . | 75 | .
CN1C(C(=O)NCc2ccccc2)CC2Cn3c(nc4cc5ccccc5cc43)C21 (centres undefined) | / | . | . | .
COc1cc(OC)c(C2NC(=O)CCC2[N+](=O)[O-])cc1OC (centres undefined) | / | / | . | /
O=C(NCC1CC1)c1ccc2c3n(nc2c1)-c1ccccc1CO3 | / | . | 58 | .
CC1CCCC(C)N1C(=O)Cn1nnc(-c2ccc([N+](=O)[O-])cc2)n1 (centres undefined) | / | / | . | /
CC(=O)c1cccc(NS(=O)(=O)c2cc(OCC(N)=O)c(C)cc2Cl)c1 | . | . | . | .
O=C(NCC1CCCC(CNC(=O)Nc2ccc(Cl)cn2)C1)Nc1ccc(Cl)cn1 (centres undefined) | / | / | 55.7 | /
Oc1ccc2ccccc2c1C=NNc1ccccn1 | / | / | 70 | /
CCOC(=O)c1cc(CC)sc1NC(=O)CN1C(=O)C(=O)N(CC(C)C)C1=O | / | / | . | /
O=c1[nH]c(Nc2ccccc2Cl)cc2ccccc12 | / | / | 61 | /
CCc1nnc(NC(=O)c2ccc(COc3ccccc3)o2)s1 | . | . | . | .
CCN1CCN(Cc2ccc(NC(=O)c3cc(NC(=O)c4ccc5n[nH]nc5c4)cc(OC)c3)cc2C(F)(F)F)CC1 | / | . | . | .
CCCCCNC(=O)C1CCC(Cn2c(=S)[nH]c3ccccc3c2=O)CC1 (centres undefined) | . | . | 85 | .
Cc1nc(SCC(=O)c2cccs2)c2oc3ccccc3c2n1 | . | . | 51 | .
O=C(Nc1ccccc1C(=O)O)c1ccc(NC(=O)C2CCCCC2)cc1 | / | / | . | /
Clc1ccc(CNC2CCN(Cc3ccccc3)CC2)cc1 | / | / | 81 | /
SMILES | Hsp70 act | TNF necrop inh | HSF1 activator | zVAD death inh
C=CCn1c(O)c2ccc(C(=O)N=NC(=O)COc3ccc(OC)cc3)cc2c1O | / | / | . | /
CC(C)N(CCCNC(=O)Cn1c(=O)c2cccn2c2ccc(F)cc21)Cc1ccccc1 | / | / | . | /
Cc1ccc(SCCCCN2CCOCC2)cc1 | / | / | 141 | /
CCc1ccccc1NC(=O)COc1ccc2c(=O)c(Oc3cc(C)ccc3C)coc2c1 | . | . | 71 | .
CSCCC(NC(=O)c1cccc(C)c1)C(=O)OCC(=O)Nc1c(C)nn(-c2ccccc2)c1C (centres undefined) | / | / | . | /
Cc1ccc(/C=C2\OC(=O)c3ccccc32)cc1 | . | . | 59 | .
CC(=O)Nc1cccc(NC(=O)c2ccco2)c1 | . | . | . | .
Cc1cc(N2CCOCC2)ccc1/C=C\[N+](=O)[O-] | . | . | 79.8 | .
Cc1ccc(C(=O)C2CCN(CC(=O)Nc3nc(C)cs3)CC2)cc1 | . | . | . | .
O=C(NNc1c(Cl)cccc1Cl)C1CCC1 | / | 75.2 | 53.0 | .
Cc1ccc(-n2cc(CN3CCN(Cc4nccn4C)CC3)c(-c3ccc(F)cc3)n2)cc1 | . | . | 54.6 | .
CCOc1cc(C(=O)NCCC(=O)N2CCC3(CC2)NCCc2[nH]cnc23)cc(OCC)c1OCC | / | / | . | /
COC(=O)C(C)Nc1cccc(Br)c1 (centres undefined) | / | . | . | .
COc1ccc(CN2CC(=O)N(c3cc(Cl)ccc3OC)C2=S)cc1OC | / | / | . | /
O=[N+]([O-])c1ccc(COc2ccc(-c3[nH]ncc3-c3ccc(Cl)cc3)c(O)c2)cc1 | . | . | . | .
CCOC(=O)c1sc(NC(=O)c2sccc2C)cc1C | . | . | 73 | .
Cc1[nH]c2ccccc2c1CCNC(=O)c1ccc2c(c1[N+](=O)[O-])C(=O)c1ccccc1C2=O | . | . | 57.6 | .
COC(=O)c1ccc(COc2ccccc2/C=C(\C#N)C(=O)Nc2c(C)cc(C)cc2C)cc1 | . | . | 93 | .
O=C1C=C(Nc2ccccc2C(=O)O)c2ccccc2C1=O | / | . | 92.9 | .
O=C1CC(N2CCC(c3nc4ccccc4[nH]3)CC2)C(=O)N1c1ccccc1F (centres undefined) | . | . | 177 | .

Compound activity as filed in PubChem BioAssay.
